From publication PMC7862700, “An all-to-all approach to the identification of sequence-specific readers for epigenetic DNA modifications on cytosine” come the findings set out here.

What all share (test): DAPPL (digital affinity profiling via proximity ligation, sequencing); 10 mM Tris-HCl pH 7.5, 50 mM NaCl, 1 mM DTT, 4% glycerol, room temperature, 30 min; GST-TFs on glutathione beads, 16-mer random dsDNA library, 0.1% formaldehyde crosslink after washing; high values mean tight binding
What all share (settings): protein: recombinant; tags: N-terminal GST; dsDNA, one strand shown

In one assay the target is T1, ERF (Homo sapiens, UniProt P50548 1-548).
T1 sequence: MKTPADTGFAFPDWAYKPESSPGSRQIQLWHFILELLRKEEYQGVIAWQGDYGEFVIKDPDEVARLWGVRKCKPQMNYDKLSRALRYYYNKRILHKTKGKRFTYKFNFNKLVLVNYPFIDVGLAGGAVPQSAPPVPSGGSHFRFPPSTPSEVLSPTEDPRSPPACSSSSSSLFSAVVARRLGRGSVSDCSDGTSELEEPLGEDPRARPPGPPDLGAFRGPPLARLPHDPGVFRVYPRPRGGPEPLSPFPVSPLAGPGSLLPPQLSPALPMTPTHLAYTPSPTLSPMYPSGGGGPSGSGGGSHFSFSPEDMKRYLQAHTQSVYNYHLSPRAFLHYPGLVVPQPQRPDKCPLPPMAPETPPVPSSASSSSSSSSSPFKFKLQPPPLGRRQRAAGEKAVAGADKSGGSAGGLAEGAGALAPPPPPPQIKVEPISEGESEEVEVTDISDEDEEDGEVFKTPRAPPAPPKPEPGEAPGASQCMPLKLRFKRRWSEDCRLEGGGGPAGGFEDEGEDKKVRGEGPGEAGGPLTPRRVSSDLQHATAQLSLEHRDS
In outline: (§1)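 A tag-only sample was pooled with DNA-barcoded human transcription factors that had been expressed in yeast as GST fusions and captured on glutathione beads. The pools were incubated for 30 min at room temperature with 200 nmole of a random double-stranded 16-mer DNA library in Tris/NaCl/DTT/glycerol buffer, then washed, crosslinked with 0.1% formaldehyde, proximity-ligated (BsaI/T4 ligase, 1 h, 37 °C), PCR-amplified and sequenced on an Illumina NextSeq500. Binding signal is each hexamer's read frequency for a factor divided by its frequency for the tag-only sample.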

Another assay deals with T2, ETV3L (Homo sapiens, UniProt Q6ZN32 1-361).
T2 sequence: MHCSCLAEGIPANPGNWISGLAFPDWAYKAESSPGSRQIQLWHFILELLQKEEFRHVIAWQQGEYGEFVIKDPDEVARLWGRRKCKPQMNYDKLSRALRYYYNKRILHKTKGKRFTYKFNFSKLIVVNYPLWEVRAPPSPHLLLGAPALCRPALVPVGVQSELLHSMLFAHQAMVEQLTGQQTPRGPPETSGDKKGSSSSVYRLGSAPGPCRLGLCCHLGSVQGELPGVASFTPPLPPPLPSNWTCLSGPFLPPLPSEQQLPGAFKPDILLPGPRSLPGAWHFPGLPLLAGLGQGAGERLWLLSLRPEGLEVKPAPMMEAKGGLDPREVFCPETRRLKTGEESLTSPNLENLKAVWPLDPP
In outline:
as §1

Another assay concerns the target T3, ETS2 (Homo sapiens, UniProt P15036 1-469).
T3 sequence: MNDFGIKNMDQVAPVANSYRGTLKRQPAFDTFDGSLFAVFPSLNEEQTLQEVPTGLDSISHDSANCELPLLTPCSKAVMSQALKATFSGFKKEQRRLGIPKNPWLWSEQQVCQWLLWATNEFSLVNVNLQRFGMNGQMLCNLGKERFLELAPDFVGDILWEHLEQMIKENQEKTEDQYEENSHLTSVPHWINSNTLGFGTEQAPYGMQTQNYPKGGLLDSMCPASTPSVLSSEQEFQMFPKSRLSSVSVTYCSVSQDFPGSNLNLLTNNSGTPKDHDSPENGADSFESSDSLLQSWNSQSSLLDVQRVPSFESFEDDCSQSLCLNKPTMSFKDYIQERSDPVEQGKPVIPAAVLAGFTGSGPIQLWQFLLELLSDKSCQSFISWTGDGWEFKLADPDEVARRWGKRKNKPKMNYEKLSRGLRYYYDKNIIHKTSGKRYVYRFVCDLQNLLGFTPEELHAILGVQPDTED
In outline:
as §1

Another assay concerns the target T4, SPDEF (Homo sapiens, UniProt O95238 1-335).
T4 sequence: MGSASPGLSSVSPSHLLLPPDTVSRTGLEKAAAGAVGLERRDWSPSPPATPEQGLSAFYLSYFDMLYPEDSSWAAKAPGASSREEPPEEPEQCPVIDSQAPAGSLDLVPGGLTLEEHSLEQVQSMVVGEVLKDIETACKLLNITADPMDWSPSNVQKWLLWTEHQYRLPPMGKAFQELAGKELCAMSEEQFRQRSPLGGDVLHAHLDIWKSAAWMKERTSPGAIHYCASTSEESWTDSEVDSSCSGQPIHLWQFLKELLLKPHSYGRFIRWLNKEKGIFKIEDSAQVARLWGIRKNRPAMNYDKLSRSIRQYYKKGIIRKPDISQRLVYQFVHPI
In outline:
as §1

The next assay concerns the target T5, ETV7 (Homo sapiens, UniProt Q9Y603 1-341).
T5 sequence: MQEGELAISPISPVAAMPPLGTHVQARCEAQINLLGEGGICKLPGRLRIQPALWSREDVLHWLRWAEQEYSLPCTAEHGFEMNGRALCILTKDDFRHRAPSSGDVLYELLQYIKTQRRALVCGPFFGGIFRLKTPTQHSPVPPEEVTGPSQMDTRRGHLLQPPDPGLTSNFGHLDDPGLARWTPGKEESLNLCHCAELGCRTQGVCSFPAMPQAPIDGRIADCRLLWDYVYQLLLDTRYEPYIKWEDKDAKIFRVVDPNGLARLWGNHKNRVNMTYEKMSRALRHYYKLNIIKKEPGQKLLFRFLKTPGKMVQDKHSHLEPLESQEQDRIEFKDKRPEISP
In outline:
as §1

For a further assay, the target named is T6, ELF5 (Homo sapiens, UniProt Q9UKW6-2 1-255).
T6 sequence: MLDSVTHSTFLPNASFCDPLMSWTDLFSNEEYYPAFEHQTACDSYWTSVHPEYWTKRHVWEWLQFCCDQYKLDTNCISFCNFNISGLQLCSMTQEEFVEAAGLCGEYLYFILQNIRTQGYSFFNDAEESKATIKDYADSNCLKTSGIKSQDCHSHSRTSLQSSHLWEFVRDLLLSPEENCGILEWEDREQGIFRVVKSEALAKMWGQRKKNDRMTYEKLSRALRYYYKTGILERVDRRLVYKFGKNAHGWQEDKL
In outline:
as §1

Another assay concerns the target T7, ETV3 (Homo sapiens, UniProt P41162-2 1-143).
T7 sequence: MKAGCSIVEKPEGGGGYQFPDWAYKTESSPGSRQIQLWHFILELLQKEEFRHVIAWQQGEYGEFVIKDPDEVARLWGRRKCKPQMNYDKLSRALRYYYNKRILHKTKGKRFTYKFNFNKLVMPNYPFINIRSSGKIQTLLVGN
In outline:
as §1

For a further assay, the target named is ETV6 (Homo sapiens, UniProt P41212 1-452). In outline:
as §1

ETV6, sequence (P41212 whole entry): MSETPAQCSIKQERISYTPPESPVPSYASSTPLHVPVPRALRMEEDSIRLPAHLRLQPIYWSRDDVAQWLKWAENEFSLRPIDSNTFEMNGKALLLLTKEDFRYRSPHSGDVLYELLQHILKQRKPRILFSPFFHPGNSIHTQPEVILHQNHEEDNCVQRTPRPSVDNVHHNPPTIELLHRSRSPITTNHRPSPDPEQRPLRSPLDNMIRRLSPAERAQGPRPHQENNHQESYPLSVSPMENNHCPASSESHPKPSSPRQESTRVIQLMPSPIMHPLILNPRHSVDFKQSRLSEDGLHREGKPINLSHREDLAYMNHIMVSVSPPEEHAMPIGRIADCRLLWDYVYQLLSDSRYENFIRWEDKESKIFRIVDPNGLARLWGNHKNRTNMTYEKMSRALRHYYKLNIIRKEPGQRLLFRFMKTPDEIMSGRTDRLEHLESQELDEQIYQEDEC

Take CCATCA: the binding signal in the assay with ERF was 1.29 fold enrichment (6-mer frequency, TF over GST control); with ETV3L, 1.19 fold enrichment (6-mer frequency, TF over GST control); with ETS2, 1.17 fold enrichment (6-mer frequency, TF over GST control); with SPDEF it was 1.12 fold enrichment (6-mer frequency, TF over GST control); with ETV7, 1.25 fold enrichment (6-mer frequency, TF over GST control); with ELF5 it was 1.12 fold enrichment (6-mer frequency, TF over GST control). For the same sequence, the binding signal in the assay with ETV3 was 1.12 fold enrichment (6-mer frequency, TF over GST control); in the assay with ETV6 it was 1.05 fold enrichment (6-mer frequency, TF over GST control).

Take ACATAC: the binding signal was 1.23 fold enrichment (6-mer frequency, TF over GST control) with ERF; 1.15 fold enrichment (6-mer frequency, TF over GST control) in the assay with ETV3L; 1.21 fold enrichment (6-mer frequency, TF over GST control) in the assay with ETS2; 1.2 fold enrichment (6-mer frequency, TF over GST control) with SPDEF; 1.12 fold enrichment (6-mer frequency, TF over GST control) with ETV7; 1.14 fold enrichment (6-mer frequency, TF over GST control) with ELF5. Also, the binding signal in the assay with ETV3 is 1.18 fold enrichment (6-mer frequency, TF over GST control); in the assay with ETV6 it was 1.17 fold enrichment (6-mer frequency, TF over GST control).

On to CGTCTC, for which the binding signal with ERF is 1.49 fold enrichment (6-mer frequency, TF over GST control); with ETV3L, 1.71 fold enrichment (6-mer frequency, TF over GST control); in the assay with ETS2, 1.58 fold enrichment (6-mer frequency, TF over GST control); with SPDEF, 1.35 fold enrichment (6-mer frequency, TF over GST control); in the assay with ETV7, 1.44 fold enrichment (6-mer frequency, TF over GST control); with ELF5, 1.38 fold enrichment (6-mer frequency, TF over GST control). The binding signal with ETV3 was 1.48 fold enrichment (6-mer frequency, TF over GST control); with ETV6, 1.46 fold enrichment (6-mer frequency, TF over GST control).

In the case of CGATAG, the binding signal was 1.17 fold enrichment (6-mer frequency, TF over GST control) in the assay with ERF; 1.07 fold enrichment (6-mer frequency, TF over GST control) with ETV3L; 1.07 fold enrichment (6-mer frequency, TF over GST control) in the assay with ETS2; 1.03 fold enrichment (6-mer frequency, TF over GST control) with SPDEF; 1.15 fold enrichment (6-mer frequency, TF over GST control) in the assay with ETV7; 1.02 fold enrichment (6-mer frequency, TF over GST control) with ELF5. Further, the binding signal with ETV3 is 1.17 fold enrichment (6-mer frequency, TF over GST control); in the assay with ETV6, 1.11 fold enrichment (6-mer frequency, TF over GST control).

Take ACGACG: the binding signal is 1.14 fold enrichment (6-mer frequency, TF over GST control) with ERF; 1.08 fold enrichment (6-mer frequency, TF over GST control) with ETV3L; 1.12 fold enrichment (6-mer frequency, TF over GST control) with ETS2; 1.14 fold enrichment (6-mer frequency, TF over GST control) with SPDEF; 1.25 fold enrichment (6-mer frequency, TF over GST control) with ETV7; 1.15 fold enrichment (6-mer frequency, TF over GST control) in the assay with ELF5. Moreover, the binding signal in the assay with ETV3 is 1.16 fold enrichment (6-mer frequency, TF over GST control); with ETV6 it was 1.2 fold enrichment (6-mer frequency, TF over GST control).

As to CAGGAT, the binding signal in the assay with ERF is 1.15 fold enrichment (6-mer frequency, TF over GST control); with ETV3L it was 1.3 fold enrichment (6-mer frequency, TF over GST control); with ETS2 it was 1.19 fold enrichment (6-mer frequency, TF over GST control); with SPDEF, 2.03 fold enrichment (6-mer frequency, TF over GST control); with ETV7, 1.09 fold enrichment (6-mer frequency, TF over GST control); with ELF5, 1.28 fold enrichment (6-mer frequency, TF over GST control). For the same sequence, the binding signal is 1.22 fold enrichment (6-mer frequency, TF over GST control) with ETV3 and 1.19 fold enrichment (6-mer frequency, TF over GST control) with ETV6.

For the sequence TCCCTT, the binding signal in the assay with ERF is 1.57 fold enrichment (6-mer frequency, TF over GST control); in the assay with ETV3L it was 1.64 fold enrichment (6-mer frequency, TF over GST control); with ETS2, 1.67 fold enrichment (6-mer frequency, TF over GST control); with SPDEF it was 1.61 fold enrichment (6-mer frequency, TF over GST control); in the assay with ETV7 it was 1.57 fold enrichment (6-mer frequency, TF over GST control); with ELF5, 1.72 fold enrichment (6-mer frequency, TF over GST control). Further, the binding signal was 1.54 fold enrichment (6-mer frequency, TF over GST control) in the assay with ETV3 and 1.53 fold enrichment (6-mer frequency, TF over GST control) with ETV6.

Turning to CGTTAC, the binding signal in the assay with ERF was 1.16 fold enrichment (6-mer frequency, TF over GST control); in the assay with ETV3L, 1.18 fold enrichment (6-mer frequency, TF over GST control); in the assay with ETS2, 1.23 fold enrichment (6-mer frequency, TF over GST control); with SPDEF, 1.1 fold enrichment (6-mer frequency, TF over GST control); with ETV7, 1.11 fold enrichment (6-mer frequency, TF over GST control); with ELF5, 1.15 fold enrichment (6-mer frequency, TF over GST control). The binding signal in the assay with ETV3 is 1.14 fold enrichment (6-mer frequency, TF over GST control); with ETV6, 1.12 fold enrichment (6-mer frequency, TF over GST control).
